Screening results (PubChem BioAssay)
LRH-1 inv ag: NR5A2 inverse agonism in reporter assay; HEK293T StAR-luciferase reporter, LRH-1 transfected, 24 h; hit rate 0.13% among 360,000; inhibition, % at 3.6 µM; AID 602396; O00482;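 active means inhibition above the mean inhibition of all tested compounds plus 3 SD, cut at about 73% in these data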;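 further: 0% = DMSO wells and 100% = reporter-only cells lacking LRH-1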
Efflux pump mplx: antifungal efflux pump inhibition, Nile Red retention. S. cerevisiae Candida pump triplex. inhibition, % at 10 µM. hit rate 0.44% among 330,000;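 active means plate passing quality check with inhibition over a set limit, or well fluorescence over plate mean plus 4 SD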;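 further: Nile Red retained in pooled yeast measured as flow cytometry median fluorescence; 0% = buffer negative control and 100% = Enniatin B positive control; higher means more Nile Red kept so more efflux inhibition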
NR2F2 inh: blocks human COUP-TFII nuclear receptor. P24468. HEK293T NGFI-A luciferase reporter, luminescence. inhibition, % at 8.6 µM. hit rate 0.7% among 370,000. AID 686940;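 active means inhibition above a per-plate cutoff, mean inhibition of test wells between control levels plus 3 SD, cut at about 38% in these data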;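 further: cells cotransfected with COUP-TFII expression vector driving the NGFI-A reporter; 0% = median of COUP-TF2 test wells and 100% = reporter-only cells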
NCOA3 inh: human NCOA3 inhibition; AID 588352; hit rate 0.17% among 360,000; inhibition, % at 3.6 µM; Q9Y6Q9; HEK293 GAL4-SRC3 luciferase reporter, luminescence;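 active means inhibition above a per-campaign cutoff, the mean of all compounds plus 3 SD, cut at about 60% in these data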;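 further: 0% = DMSO-treated cells and 100% = gossypol-treated cells at 36 µM; higher means less SRC3-driven luciferase light from the GAL4 reporter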
NCOA2 inhibitor: inhibits human steroid receptor coactivator 2. HEK293 GAL4-SRC2 luciferase reporter, luminescence. inhibition, % at 9 µM. hit rate 0.17% among 370,000;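 active means inhibition above the mean inhibition of all tested compounds plus 3 SD, set per campaign, cut at about 52% in these data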;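 further: 0% = DMSO treated cells and 100% = cells given Gossypol at 36 µM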
NCOA1 inh: inhibitors of human steroid receptor coactivator 1 (SRC1); inhibition, % at 3.6 µM; hit rate 0.12% among 360,000; HEK293 GAL4-SRC1 luciferase reporter, luminescence; Q15788;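 active means inhibition above the campaign mean plus 3 SD, with each screening campaign given its own cutoff, cut at about 60% in these data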;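 further: 0% = DMSO treated cells and 100% = gossypol at 36 µM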
Target sequence (Q15788 whole entry, looked up, the tested form may be a part): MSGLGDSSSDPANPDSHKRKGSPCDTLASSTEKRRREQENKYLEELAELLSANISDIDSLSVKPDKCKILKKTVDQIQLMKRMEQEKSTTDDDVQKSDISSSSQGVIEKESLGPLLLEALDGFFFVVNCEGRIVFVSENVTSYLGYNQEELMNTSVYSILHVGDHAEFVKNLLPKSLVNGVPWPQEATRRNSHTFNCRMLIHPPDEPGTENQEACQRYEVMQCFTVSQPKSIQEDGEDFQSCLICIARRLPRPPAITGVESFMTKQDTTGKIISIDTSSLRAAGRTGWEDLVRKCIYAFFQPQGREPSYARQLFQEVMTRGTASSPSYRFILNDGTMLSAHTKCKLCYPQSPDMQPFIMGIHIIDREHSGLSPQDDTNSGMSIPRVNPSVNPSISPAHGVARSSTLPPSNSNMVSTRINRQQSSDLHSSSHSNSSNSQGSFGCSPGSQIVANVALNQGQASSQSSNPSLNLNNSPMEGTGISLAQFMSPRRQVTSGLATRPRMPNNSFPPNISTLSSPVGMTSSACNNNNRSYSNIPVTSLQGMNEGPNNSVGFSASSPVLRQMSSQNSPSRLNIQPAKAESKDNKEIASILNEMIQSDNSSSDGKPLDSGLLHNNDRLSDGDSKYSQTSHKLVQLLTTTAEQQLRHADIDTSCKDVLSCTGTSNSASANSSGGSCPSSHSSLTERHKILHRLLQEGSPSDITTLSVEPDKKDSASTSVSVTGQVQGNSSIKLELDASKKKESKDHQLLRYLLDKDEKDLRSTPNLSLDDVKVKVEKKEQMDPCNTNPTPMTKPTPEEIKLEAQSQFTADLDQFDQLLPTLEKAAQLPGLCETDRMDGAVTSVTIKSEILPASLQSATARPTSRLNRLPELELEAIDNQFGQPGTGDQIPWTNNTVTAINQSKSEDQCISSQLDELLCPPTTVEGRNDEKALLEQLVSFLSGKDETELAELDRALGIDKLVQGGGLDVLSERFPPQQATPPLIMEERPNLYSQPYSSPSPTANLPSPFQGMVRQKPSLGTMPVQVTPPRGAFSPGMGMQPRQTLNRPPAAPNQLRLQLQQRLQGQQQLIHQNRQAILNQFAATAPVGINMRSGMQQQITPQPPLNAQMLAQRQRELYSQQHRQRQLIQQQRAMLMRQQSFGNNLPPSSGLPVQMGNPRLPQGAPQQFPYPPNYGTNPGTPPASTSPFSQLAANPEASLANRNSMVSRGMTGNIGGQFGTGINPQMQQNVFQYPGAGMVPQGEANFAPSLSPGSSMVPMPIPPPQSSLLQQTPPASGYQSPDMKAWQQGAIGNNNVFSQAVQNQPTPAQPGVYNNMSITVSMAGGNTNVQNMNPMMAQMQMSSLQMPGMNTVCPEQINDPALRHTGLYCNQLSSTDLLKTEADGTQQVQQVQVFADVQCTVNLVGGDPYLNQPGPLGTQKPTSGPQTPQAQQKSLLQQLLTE
The depositor's hits bear a star; ! = not active in a repeat. A selection: hits, their analogues and other compounds. The true share with any hit is near 1.2%.

For N/C(=N\OC(=O)c1ccccc1)c1ccccn1 the results were LRH-1 inv ag -88, Efflux pump mplx 0, NR2F2 inh -9, NCOA3 inh -67, NCOA2 inhibitor -17 and NCOA1 inh -99.
O=C(/C=C/c1ccc(Cl)cc1)NC(=S)Nc1ccc(NC(=O)c2ccco2)cc1 was read as LRH-1 inv ag 1, Efflux pump mplx 0, NR2F2 inh 13, NCOA3 inh 52, NCOA2 inhibitor -45 and NCOA1 inh 68*.
For Cc1cc(C)cc(NC(=O)CSc2nc3[nH]ncc3c(=O)[nH]2)c1 the results were LRH-1 inv ag 19, Efflux pump mplx 0, NR2F2 inh 1, NCOA3 inh 5, NCOA2 inhibitor 26 and NCOA1 inh 5.
For COc1cc(/C=N/NC(=O)c2ccc(COc3cc(C)ccc3C(C)C)cc2)cc(OC)c1O the results were LRH-1 inv ag -36, Efflux pump mplx 0, NR2F2 inh 37, NCOA3 inh -13, NCOA2 inhibitor 62* and NCOA1 inh -13.
O=C(Nc1ccc(OC(F)(F)F)cc1)Nc1cccc([N+](=O)[O-])c1 was read as LRH-1 inv ag 29, Efflux pump mplx 0, NR2F2 inh -6, NCOA3 inh 62*, NCOA2 inhibitor -5 and NCOA1 inh -2.
O=S(=O)(c1ccc(Cl)cc1)N1CCCC1c1nc(-c2ccc(Cl)cc2)no1 (centres undefined) was read as LRH-1 inv ag -1, Efflux pump mplx 0, NR2F2 inh 3, NCOA3 inh 7, NCOA2 inhibitor 95* and NCOA1 inh -3.
Screening OC(c1ccc(F)c(F)c1)c1nc(-c2ccncc2)cs1 (centres undefined) returned LRH-1 inv ag 26, NR2F2 inh 25, NCOA3 inh 0, NCOA2 inhibitor -3 and NCOA1 inh 8.
For C/C(=N/NS(=O)(=O)c1ccc(Br)cc1)c1ccc(C)o1 the results were LRH-1 inv ag 12, Efflux pump mplx 2, NR2F2 inh 0, NCOA3 inh 27, NCOA2 inhibitor -17 and NCOA1 inh -11.
Cc1cc(C)n(/C(=C/N(C)C)C(=O)c2ccccc2)n1 was read as LRH-1 inv ag 4, Efflux pump mplx 0, NR2F2 inh -13, NCOA3 inh 18, NCOA2 inhibitor -9 and NCOA1 inh -20.
For C=C1C(=O)[C@]23C[C@H]1CC[C@H]2[C@]1(C)[C@@H](OC(C)=O)CC[C@@](C)(C(=O)OC)[C@H]1C[C@@H]3OC(C)=O the results were LRH-1 inv ag -6, NR2F2 inh -1, NCOA3 inh 17, NCOA2 inhibitor 38 and NCOA1 inh -10.
Screening CCN(CC)c1ccc(/C=C/c2nc3ccccc3s2)cc1 returned Efflux pump mplx 1.0*.
CCOC(=O)Cc1ccc(NC(=O)c2ccccc2Br)cc1 was read as LRH-1 inv ag 10, Efflux pump mplx 0, NR2F2 inh 2, NCOA3 inh -3, NCOA2 inhibitor -11 and NCOA1 inh -5.
`O=C1c2cccc3cc([N+](=O)[O-])cc(c23)C(=O)N1CCN1CCCC1` gave LRH-1 inv ag 76*, NR2F2 inh -102, NCOA3 inh -52, NCOA2 inhibitor inactive and NCOA1 inh 59.
`COc1ccc(S(=O)(=O)N2CCOCC2)cc1NC(=O)CCNC(=O)c1ccc(Br)cc1` gave LRH-1 inv ag 82*, Efflux pump mplx 0, NR2F2 inh -6, NCOA3 inh 31, NCOA2 inhibitor 57* and NCOA1 inh 44.
CCCC(=O)NC(c1ccc(Cl)cc1)c1ccc2cccnc2c1O (centres undefined) was read as LRH-1 inv ag 77*, Efflux pump mplx 0, NR2F2 inh 14, NCOA3 inh 48, NCOA2 inhibitor 19 and NCOA1 inh 48.
O=C1c2ccccc2C(=O)c2c1cccc2-n1nnc2ccccc21 was read as LRH-1 inv ag -9, Efflux pump mplx 0, NR2F2 inh -20, NCOA3 inh 14, NCOA2 inhibitor -11 and NCOA1 inh -28.
N#Cc1sc2nccc(Nc3ccccc3)c2c1N was read as LRH-1 inv ag 42, Efflux pump mplx 0, NR2F2 inh 36, NCOA3 inh 64*, NCOA2 inhibitor 42 and NCOA1 inh 72*.
Screening COc1ccccc1N1CCN(C(=O)CN2C(=O)c3cccc4cccc(c34)C2=O)CC1 returned LRH-1 inv ag 16, Efflux pump mplx 0, NR2F2 inh -4, NCOA3 inh 12, NCOA2 inhibitor 5 and NCOA1 inh -18.
COC(=O)c1ccccc1-c1c2ccc(=N)cc-2oc2cc(N)ccc12 was read as LRH-1 inv ag 51, Efflux pump mplx 116*, NR2F2 inh 37, NCOA3 inh 34, NCOA2 inhibitor 37 and NCOA1 inh 32.
C=CC[C@@H](Cc1ccc(F)cc1)C(=O)OC[C@@H]1CCCN1C(=O)[C@H](CC=C)CC(=O)N[C@H](CO)Cc1ccccc1 was read as LRH-1 inv ag 10, Efflux pump mplx 0, NR2F2 inh -2, NCOA3 inh -7, NCOA2 inhibitor 16 and NCOA1 inh -1.
For Cc1cc(C=C2C(=O)c3ccccc3C2=O)c(C)n1-c1ccccc1 the results were LRH-1 inv ag -7, Efflux pump mplx 0, NR2F2 inh 0, NCOA3 inh 85*, NCOA2 inhibitor 3 and NCOA1 inh 2.
Screening O=C(Nc1cccc2c1CCCC2)c1ccccc1F returned LRH-1 inv ag -15, Efflux pump mplx 0, NR2F2 inh -24, NCOA3 inh -2, NCOA2 inhibitor -1 and NCOA1 inh 1.
For CC(C)(C)OC(=O)N1CCN(c2ccc(CNC(=O)c3ccc(Cl)cc3)cc2)CC1 the results were LRH-1 inv ag 29, Efflux pump mplx 0, NR2F2 inh 39*, NCOA3 inh 9, NCOA2 inhibitor 17 and NCOA1 inh -5.
For COCCNC(=O)CSc1nc(-c2ccccc2)c(-c2ccccc2)o1 the results were LRH-1 inv ag -15, Efflux pump mplx 0, NR2F2 inh 0, NCOA3 inh 24, NCOA2 inhibitor -14 and NCOA1 inh 2.
`CC1CCN(Cc2c(C(=O)N/N=C/c3cc(Br)ccc3O)nnn2-c2nonc2N)CC1` gave LRH-1 inv ag 8, Efflux pump mplx 0, NR2F2 inh -10, NCOA3 inh 68*, NCOA2 inhibitor 17 and NCOA1 inh 41.
`COc1cccc(/C=N/Nc2ncnc(Cl)c2N)c1O` gave LRH-1 inv ag -14, Efflux pump mplx 0, NR2F2 inh -4, NCOA3 inh 66*, NCOA2 inhibitor 30 and NCOA1 inh 2.
For C[C@@]12C(=O)OC(=O)[C@]1(C)C1CCC2O1 the results were LRH-1 inv ag 59, Efflux pump mplx 0, NR2F2 inh 66*, NCOA3 inh 71*, NCOA2 inhibitor 61* and NCOA1 inh 53.
`O=C(NCC1CCCO1)/C(=C\c1ccc(Cl)cc1)NC(=O)c1ccccc1` (centres undefined) gave LRH-1 inv ag -2, Efflux pump mplx 0, NR2F2 inh 4, NCOA3 inh 0, NCOA2 inhibitor 12 and NCOA1 inh -4.
COc1ccc(-c2cc(-c3nc4ccccn4c3NCc3ccccc3)ccc2OC)cc1 was read as LRH-1 inv ag 91*, Efflux pump mplx 0, NR2F2 inh 101*, NCOA3 inh 64*, NCOA2 inhibitor 91* and NCOA1 inh 15.
